# Test results reported in PubChem BioAssay (NCI).
# Compounds without any hit were thinned out: in the full panel of roughly 83,000, 20% have a hit.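 Note: values are percent growth. 100 is the growth of untreated cells, values between 100 and 0 indicate rising inhibition; between -100 and 0 indicates cell death.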 The source made the active and inactive calls. How the source made its calls: active means growth percent below 10; inactive means the rest.
# Test system: SR leukemia
# Experiment: NCI-60 one-dose screen, 48 h (100 = growth as untreated, 0 = no growth, -100 = all killed)
# Details: 10 µM unless noted
row,SMILES,growth
1,Fc1ccc(-c2cc3nc(C(Cl)Cl)nc(-c4ccccc4)n3n2)cc1,3.78% (active)
2,O=C(c1ccc(Cl)cc1)C1[C@H](c2ccc(Cl)cc2)[C@@H](c2ccccc2)NC12C(=O)Nc1ccc(Br)cc12 (stereo partly drawn),-5% (active)
3,COc1ccccc1C(=O)CSc1nc(Nc2ccc(S(N)(=O)=O)cc2)c2ccccc2n1,64.3% (inactive)
4,CC(C)(C)Nc1nc2c(OCCc3ccccc3)cccn2c1-c1ccccc1Cl,-14.6% (active)
5,CNC(=O)c1cc(-c2ccc(NC(=O)Nc3ccc(N4CCOCC4)c(C(F)(F)F)c3)cc2)nc2cccnc12,13.6% (inactive)
6,CS(=O)(=O)c1ccc(-n2cc(/C=C/C(=O)c3ccc(NC(=O)CO[N+](=O)[O-])cc3)c(-c3ccc(Cl)cc3)n2)cc1,113% (inactive)
7,Cc1[nH]nc2ncc(C#Cc3cncc(C(=O)Nc4ccc(CN5CCN(C)CC5)c(C(F)(F)F)c4)c3)cc12,19.6% (inactive)
8,CCN1C(=S)N(CC)C2C1N=C(SC)N2/N=C/C=C/c1ccccc1[N+](=O)[O-] (stereo not drawn),75% (inactive)
9,C/C(=C(/c1ccc(Cl)cc1)c1ccc(OCCN)cc1)c1ccc(C)cc1,88.6% (inactive)
10,O=[N+]([O-])c1ccc(O)c2ncccc12,14.6% (inactive)
11,Cc1cc(=O)oc2cc(OCCCOc3ccc(/C=C/C(=O)Nc4ccc(Cl)cc4)cc3)ccc12,37.7% (inactive)
12,Cc1ccc(-c2nc(C(Cl)Cl)nc3cc(-c4ccccc4)nn23)cc1,1.15% (active)
13,Nc1cc(-c2c[nH]c3ccc(F)cc23)nc2cc(-c3c[nH]c4ccc(F)cc34)nn12,-22.1% (active)
14,COc1cccc(N2CCN(c3ncnc4c3[nH]c3ccc(F)cc34)C[C@@H]2C)c1,-22.8% (active)
15,Cc1ccc(/C=C/c2nn3c(-c4ccco4)nnc3s2)cc1C,90.1% (inactive)
16,CCN1C(=S)N(CC)C2C1NN=C1SC(c3ccccc3)=CC(=O)N12 (stereo not drawn),52.1% (inactive)
17,CC(C)NC(=O)c1cc(-c2ccc(NC(=O)Nc3ccc(N4CCOCC4)c(C(F)(F)F)c3)cc2)nc2cccnc12,10.2% (inactive)
18,Cn1cc(-c2cc(N)n3nc(-c4cn(C)c5ccc(Cl)cc45)cc3n2)c2cc(Cl)ccc21,5.66% (active)
19,NS(=O)(=O)c1cccc(Nc2nc(SCC(=O)c3ccc(Cl)cc3)nc3ccccc23)c1,59.2% (inactive)

row,SMILES,growth
1,Cc1sc2c(c1C)c(=O)nc1c(-c3nc(-c4ccc(F)cc4)no3)n[nH]n12,97.6% (inactive)
2,CN1C(=O)N(c2ccccc2)C2N=C(N/N=C/c3ccccc3)SC21 (stereo not drawn),13.6% (inactive)
3,O=C1C2=C(C(=O)c3c(O)cccc31)C(c1ccco1)c1sc(=O)[nH]c1S2 (stereo not drawn),15.8% (inactive)
4,N[C@@H](Cc1cn(-c2c3ccccc3nc3ccccc23)nn1)C(=O)O,86% (inactive)
5,Cc1sc2nc(NCc3ccccc3Cl)[nH]c(=O)c2c1C,50.2% (inactive)
6,COc1ccccc1/C=C/C=N/NC1=NC2C(S1)N(C)C(=O)N2C (stereo not drawn),13.2% (inactive)
7,CC(=O)Nc1cc(F)cc(-c2ccc3[nH]cc(-c4ccccc4)c3n2)c1,-1.91% (active)
8,O=C(CSc1nc2sc3c(c2c(=O)n1-c1ccc(Cl)cc1)CCCC3)N/N=C/c1ccc(F)cc1,39.6% (inactive)
9,Cc1ccccc1NC(=O)/C=C/c1ccc(OCCOc2ccc3c(C)cc(=O)oc3c2)cc1,61.3% (inactive)
10,CCN(CC)c1ccc(C=O)c(OCc2cn(CC(=O)Nc3ccc(Cl)cc3)nn2)c1,47% (inactive)
11,CC(C)(C)OC(=O)N1C(=O)c2c(c3c4ccccc4[nH]c3c3ccc4ccccc4c23)C1=O,23% (inactive)
12,O=C(CSc1nc2sc3c(c2c(=O)n1-c1ccc(Cl)cc1)CCCC3)NNC(=O)Nc1cccc(C(F)(F)F)c1,5.49% (active)
13,CC(=O)Oc1ccccc1C(=O)Nc1cc(C(C)C)ccc1C,-28.1% (active)
14,N#Cc1c(-c2ccc(Cl)cc2)nc(SCc2ccc(F)cc2)nc1N1CCNCC1,-48.5% (active)
15,COc1ccc(NC(=O)c2sc3nc(-c4cnccn4)cc(-c4cccs4)c3c2N)cc1,71.6% (inactive)
16,CNC(=O)c1cc(-c2ccc(NC(=O)Nc3ccc(N4CCN(C)CC4)c(C(F)(F)F)c3)cc2)nc2cccnc12,-45.4% (active)
17,O=C(CSc1nccc(=O)[nH]1)Nc1ccc(-c2nc3ccccc3[nH]2)cc1,117% (inactive)
18,O=C1c2c(c3c4cccnc4[nH]c3c3ccc4ccccc4c23)C(=O)N1CCO,9.85% (active)
19,CN1CCN(Cc2ccc(NC(=O)c3cncc(C#Cc4cnc5ccc(N6CCSCC6)nn45)c3)cc2C(F)(F)F)CC1,-31.9% (active)
